± gives the standard deviation of the averaged measurements.

Common to all, as to assay: growth (OD600 after 10 h); higher = more growth (less inhibition)
Assay [1] concerns E. coli TESEC Alr+ wild-type control. As to conditions: compound 0.1 mM; raw OD600 reference: median of DMSO wells 0.241, cell-free background 0.041. On the procedure:
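TESEC Mtb Alr E. coli, or the Alr+ wild-type control, in 384-well plates with Prestwick library compounds at 0.1 mM and 1% DMSO, across arabinose induction levels of 1E3 to 1E7 nM. Growth is read as OD600 after 10 h at 37 °C in triplicate biological replicates.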

In the next assay the test system is E. coli TESEC Mtb Asd. As to conditions: compound 0.1 mM. On the procedure:
(§1)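 TESEC E. coli strains in which the native enzyme is deleted and replaced by arabinose-inducible Mtb Asd, DapB, CysH or TrpD, each grown in its selective medium. Strains were screened against the Prestwick library at 0.1 mM and 1% DMSO in 384-well format at low and high arabinose induction. Growth is read as OD600 after 10 h in triplicate.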

In a further assay the test system is E. coli TESEC Mtb DapB. To be noted: compound 0.1 mM. On the procedure: as §1
The next assay relates to E. coli TESEC Mtb Alr. As to conditions: compound 0.1 mM. On the procedure:
(§2)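 TESEC Mtb Alr E. coli (ΔaraC ΔtolC ΔentC Δalr ΔdadX, arabinose-inducible Mtb Alr) or the Alr+ wild-type control strain, grown in defined M9-fructose medium without D-alanine in 96-well plates with Prestwick library compounds at 0.1 mM and 1% DMSO. Low Alr induction is 0.1 µM arabinose and high induction is 10 mM arabinose.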

Assay [2] has as its system E. coli TESEC Alr+ wild-type control. To be noted: compound 0.1 mM; raw OD600 reference: median of DMSO wells 0.49, cell-free background 0.052. On the procedure: as §2
Where [3] appears, read: arabinose induction (level): High, raw OD600 reference: median of DMSO wells 0.331, cell-free background 0.041.
The mark [4] stands for this setting: arabinose induction (level): Low, raw OD600 reference: median of DMSO wells 0.417, cell-free background 0.041.
Setting [5] is: arabinose induction (level): High, raw OD600 reference: median of DMSO wells […], cell-free background 0.041.
The mark [6] stands for this setting: arabinose induction (level): Low, raw OD600 reference: median of DMSO wells 0.227, cell-free background 0.041.
The mark [7] stands for this setting: arabinose 100 nM, raw OD600 reference: median of DMSO wells 0.413, cell-free background 0.052.
Setting [8] is: arabinose 10000000 nM, raw OD600 reference: median of DMSO wells […], cell-free background 0.052.

As to `OCCN1CCN(CCCN2c3ccccc3Sc3ccc(Cl)cc32)CC1` [Perphenazine], the growth in assay [1] is 0.0416 ± 0.00046; with E. coli TESEC Mtb Asd (setting [3]), 0.0588 ± 0.0034; in the assay on E. coli TESEC Mtb Asd (setting [4]), 0.0626 ± 0.0018; with E. coli TESEC Mtb DapB (setting [5]), 0.0511 ± 0.001; in the assay on E. coli TESEC Mtb DapB (setting [6]), 0.0954 ± 0.078; in the assay with E. coli TESEC Mtb Alr (setting [7]) it was 0.285 ± 0.2. The growth in the assay with E. coli TESEC Mtb Alr (setting [8]) turned out to be 0.0538 ± 0.00074.

Consider `C=C1c2c(Cl)ccc(O)c2C(O)=C2C(=O)[C@]3(O)C(O)=C(C(N)=O)C(=O)[C@@H](N(C)C)[C@@H]3[C@@H](O)[C@H]12.O=C(O)c1cc(S(=O)(=O)O)ccc1O` [Meclocycline sulfosalicylate], for which the growth was 0.0437 ± 0.0018 in assay [1]; 0.0721 ± 0.0074 in the assay on E. coli TESEC Mtb Asd (setting [3]); 0.0594 ± 0.0053 in the assay on E. coli TESEC Mtb Asd (setting [4]); 0.156 ± 0.089 in the assay with E. coli TESEC Mtb DapB (setting [5]); 0.05473 ± 0.00042 with E. coli TESEC Mtb DapB (setting [6]); 0.0611 ± 0.00062 in the assay on E. coli TESEC Mtb Alr (setting [7]). The compound also yielded a growth in the assay with E. coli TESEC Mtb Alr (setting [8]) of 0.0561 ± 0.00065.

Turning to `COC(=O)[C@H]1[C@H]2C[C@@H]3c4[nH]c5cc(OC)ccc5c4CCN3C[C@H]2C[C@@H](OC(=O)c2cc(OC)c(OC)c(OC)c2)[C@@H]1OC` [Reserpine], the growth in assay [1] was 0.201 ± 0.0092; in the assay on E. coli TESEC Mtb Asd (setting [3]) it was 0.333 ± 0.032; with E. coli TESEC Mtb Asd (setting [4]), 0.191 ± 0.0062; in the assay on E. coli TESEC Mtb DapB (setting [5]) it was 0.245 ± 0.0092; in the assay on E. coli TESEC Mtb DapB (setting [6]) it was 0.3 ± 0.038; in the assay on E. coli TESEC Mtb Alr (setting [7]) it was 0.408 ± 0.013. The compound further came in with a growth with E. coli TESEC Mtb Alr (setting [8]) of 0.112 ± 0.076.

For the compound `CC(C)C[C@H](NC(=O)[C@@H](O)[C@H](N)Cc1ccccc1)C(=O)O` [Ubenimex], the growth was 0.24 ± 0.011 in assay [1]; 0.395 ± 0.019 in the assay with E. coli TESEC Mtb Asd (setting [3]); 0.382 ± 0.025 in the assay on E. coli TESEC Mtb Asd (setting [4]); 0.192 ± 0.017 in the assay with E. coli TESEC Mtb DapB (setting [5]); 0.229 ± 0.015 in the assay with E. coli TESEC Mtb DapB (setting [6]); 0.396 ± 0.011 in the assay on E. coli TESEC Mtb Alr (setting [7]). Besides, in the assay on E. coli TESEC Mtb Alr (setting [8]), the growth came out at 0.323 ± 0.018.

As to `Nc1ccc(S(=O)(=O)Nc2ccnn2-c2ccccc2)cc1` [Sulfaphenazole], the growth in assay [1] amounted to 0.231 ± 0.0032; in the assay on E. coli TESEC Mtb Asd (setting [3]) it was 0.335 ± 0.033; with E. coli TESEC Mtb Asd (setting [4]) it was 0.354 ± 0.0096; in assay [2], 0.484 ± 0.04; in the assay with E. coli TESEC Mtb Alr (setting [7]) it was 0.429 ± 0.0073; in the assay on E. coli TESEC Mtb Alr (setting [8]), 0.233 ± 0.15.

For `CSc1nc2cc(Cl)c(Oc3cccc(Cl)c3Cl)cc2[nH]1` [Triclabendazole], the growth in assay [1] worked out at 0.0427 ± 0.0024; with E. coli TESEC Mtb Asd (setting [3]) it was 0.0558 ± 0.0083; in the assay with E. coli TESEC Mtb Asd (setting [4]), 0.0583 ± 0.0045; in the assay on E. coli TESEC Mtb DapB (setting [5]), 0.0562 ± 0.0033; in the assay on E. coli TESEC Mtb DapB (setting [6]) it was 0.0542 ± 0.0043; in assay [2], 0.0897 ± 0.0096. The growth in the assay with E. coli TESEC Mtb Alr (setting [7]) stood at 0.0864 ± 0.011; in the assay on E. coli TESEC Mtb Alr (setting [8]), 0.137 ± 0.014.

`Clc1ccc(CSC(Cn2ccnc2)c2ccc(Cl)cc2Cl)cc1` (configuration not stated) [Sulconazole nitrate]: the growth was 0.0579 ± 0.0028 in assay [1]; 0.0615 ± 0.0029 in the assay with E. coli TESEC Mtb Asd (setting [3]); 0.0557 ± 0.0015 with E. coli TESEC Mtb Asd (setting [4]); 0.0605 ± 0.00098 in the assay with E. coli TESEC Mtb DapB (setting [5]); 0.0607 ± 0.0018 in the assay with E. coli TESEC Mtb DapB (setting [6]); 0.0787 ± 0.039 in the assay with E. coli TESEC Mtb Alr (setting [7]). In addition, in the assay with E. coli TESEC Mtb Alr (setting [8]), the growth is 0.0898 ± 0.0077.

As for `CC(C)(C)C(=O)OCOC(=O)[C@@H]1N2C(=O)[C@@H](NC(=O)[C@H](N)c3ccccc3)[C@H]2SC1(C)C` [Pivampicillin], the growth in assay [1] came out at 0.26 ± 0.0055; in the assay on E. coli TESEC Mtb Asd (setting [3]), 0.376 ± 0.075; with E. coli TESEC Mtb Asd (setting [4]), 0.396 ± 0.018; in assay [2], 0.555 ± 0.11; in the assay with E. coli TESEC Mtb Alr (setting [7]), 0.4 ± 0.012; with E. coli TESEC Mtb Alr (setting [8]), 0.379 ± 0.028.

On to `Cc1ccc(-c2cc(C(F)(F)F)nn2-c2ccc(S(N)(=O)=O)cc2)cc1` [Celecoxib], for which the growth in assay [1] was determined as 0.0401 ± 0.00046; with E. coli TESEC Mtb Asd (setting [3]), 0.04733 ± 0.00047; in the assay on E. coli TESEC Mtb Asd (setting [4]), 0.0479 ± 0.00085; in the assay on E. coli TESEC Mtb DapB (setting [5]), 0.0473 ± 0.00055; with E. coli TESEC Mtb DapB (setting [6]), 0.0486 ± 0.0019; with E. coli TESEC Mtb Alr (setting [7]), 0.308 ± 0.021. The same compound returned a growth in the assay with E. coli TESEC Mtb Alr (setting [8]) of 0.0533 ± 0.0036.

The record behind these values is the supplement of paper PMC9262897, “Low-cost anti-mycobacterial drug discovery using engineered E. coli” (Nature Communications, 2022).
